FEN1 inh – qHTS Assay for the Inhibitors of Human Flap endonuclease 1 (FEN1); 0.35% of 390,000 active; AID 588795, 2011; Recombinant FEN1 flap cleavage, fluorescence, 15 min; P39748; Potency, µM (doses to about 114 µM), for inactives: top-dose activity change, negative = inhibition, actives largely listed as inhibitors; further: on the % scale 0 is the no-effect control and ±100 the full control effect; nearly all actives have a fitted effect of over 65% in size
Target sequence (P39748 whole entry, looked up): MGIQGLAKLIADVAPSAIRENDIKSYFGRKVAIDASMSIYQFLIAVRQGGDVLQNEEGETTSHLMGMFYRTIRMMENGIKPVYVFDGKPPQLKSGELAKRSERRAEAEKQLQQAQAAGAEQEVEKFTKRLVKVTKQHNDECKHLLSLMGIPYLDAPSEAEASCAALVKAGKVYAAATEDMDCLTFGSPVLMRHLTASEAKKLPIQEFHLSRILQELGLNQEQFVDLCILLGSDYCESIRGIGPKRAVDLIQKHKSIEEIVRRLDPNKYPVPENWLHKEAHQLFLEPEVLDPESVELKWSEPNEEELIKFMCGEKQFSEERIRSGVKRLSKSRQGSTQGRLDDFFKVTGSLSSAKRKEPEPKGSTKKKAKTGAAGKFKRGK
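FEN1 at 10 nM preincubated with compounds 15 min at room temperature, then flap DNA substrate added at 50 nM final. Signal read at 0 and 15 min; concentration-response fitted with four-parameter Hill equation.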
POLI inh – qHTS for Inhibitors of Polymerase Iota; AID 588590, 2011; DNA polymerase iota (Homo sapiens), Q9UNA4; Pol iota fluorescent replication assay, 10 min; 1% of 390,000 active; Potency, µM (series often up to 115 µM), inactives show top-dose activity, negative = inhibition, most hits filed as inhibitors
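Fluorescent replication assay read twice, at 0 min and 10 min after adding 50 nM (final) substrate. Enzyme (10 nM) and compounds were first incubated 15 min at room temperature; enzyme-free buffer wells were negative controls.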
WRN inhibitor – qHTS for Inhibitors of WRN Helicase. WRN helicase unwinding, fluorescent forked duplex, kinetic. Bifunctional 3'-5' exonuclease/ATP-dependent helicase WRN (Homo sapiens), Q14191. Potency, µM (titrated, usually from 114 µM), inactives show at the top dose activity change, negative = inhibition, most hits filed as inhibitors. 0.46% of 360,000 active; further: on the % scale 0 is the no-effect control and ±100 the full control effect; nearly all actives have a fitted effect of over 55% in size
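Fluorescence dequenching readout, ex 525 nm/em 598 nm, kinetic mode: forked duplex DNA (100 nM final) with adjacent fluorophore and quencher unwound by WRN (20 nM final) with 2 mM ATP. Compound preincubation 15 min, room temperature.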
Pol beta inh – qHTS Assay for Inhibitors of DNA Polymerase Beta. P06746. Pol beta primer extension/strand displacement, fluorescence kinetic. Potency, µM (doses to about 114 µM), inactives show top-dose activity change, negative = inhibition, hits mostly inhibitors. 1.3% of 340,000 active; further: on the % scale 0 is the no-effect control and ±100 the full control effect
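10 nM enzyme + cpd, 15 min RT; start with substrate 50 nM final; read 0 min and after 10 min RT. Corrected, normalized data; 4-parameter Hill curve fit.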
Pol eta inh-1 – qHTS for Inhibitors of Polymerase Eta; Potency, µM (series often up to 114 µM), without a hit: top-dose activity change, negative = inhibition, actives largely listed as inhibitors; recombinant Pol eta, fluorescent DNA replication assay; DNA polymerase eta (Homo sapiens), Q9Y253; 1.2% of 390,000 active; AID 588591, 2011; further: on the % scale 0 is the no-effect control and ±100 the full control effect
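Pol eta (10 nM) was preincubated with compounds for 15 min at room temperature, after which fluorescent replication substrate (50 nM final) was added to start the reaction. Fluorescence was read kinetically at 0 and 10 min.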
Pol kappa inh-1 – qHTS for Inhibitors of Polymerase Kappa | AID 588579, 2011 | DNA polymerase kappa (Homo sapiens), Q9UBT6 | Potency, µM (doses to about 107 µM), inactives show top-dose activity, negative = inhibition, actives largely listed as inhibitors | 0.53% of 400,000 active | purified Pol kappa, fluorescent DNA synthesis assay, 10 min; further: on the % scale 0 is the no-effect control and ±100 the full control effect
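Readout: fluorescence, taken kinetically at 0 and 10 min. Conditions: 10 nM Pol kappa, 15 min RT compound preincubation, 50 nM substrate final. Controls: enzyme-free buffer wells.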
PGK validate – qHTS for inhibitors of Phosphogylcerate Kinase: Hit Validation Screen; shares compounds with Pol kappa inh-1; TbPGK coupled GAPDH assay, Kinase-Glo luminescence; Potency, µM (doses to about 57.5 µM), for inactives: top-dose activity change, negative = inhibition, actives largely listed as inhibitors; 79% of 500 active; AID 686980, 2013; further: on the % scale 0 is the no-effect control and ±100 the full control effect; nearly all actives have a fitted effect of over 65% in size
Pol iota confirm – qHTS for Inhibitors of Polymerase Iota: Confirmatory Assay for Cherry-picked Compounds; Potency, µM, most hits filed as inhibitors; shares compounds with Pol kappa inh-1; 77% of 1,500 active; Pol iota primer extension, TAMRA/BHQ fluorescence
Pol kappa inh-2 – qHTS for Inhibitors of Polymerase Kappa: Confirmatory Assay for Cherry-picked Compounds; shares compounds with Pol eta inh-1; purified Pol-kappa, fluorescent strand-displacement substrate; Potency, µM, hits mostly inhibitors; 76% of 920 active; AID 720501, 2013
Pol eta inh-2 – qHTS for Inhibitors of Polymerase Eta: Confirmatory Assay for Cherry-picked Compounds | shares compounds with Pol eta inh-1 | Pol eta primer extension, TAMRA/BHQ fluorescence, 10 min | Potency, µM, actives largely listed as inhibitors | 64% of 2,600 active | AID 720502, 2013
The depositor's hits bear a star; ? = inconclusive; . = no result given; [ ] = dose if it differs, or a comment. In the library only some 2.4% were active in any assay of this set; here they are far more common. The call rests on the fitted dose curve; in most records, active means well fitted curve in the direction sought with a large enough effect; inconclusive means small, poorly fitted or top-dose-only effect, or another doubt; inactive means no such curve, though single readings can be large; an effect the other way counts as inactive or inconclusive. Potency means the concentration at half of the fitted maximal effect.

SMILES	FEN1 inh	POLI inh	WRN inhibitor	Pol beta inh	Pol eta inh-1	Pol kappa inh-1	Pol iota confirm	Pol eta inh-2	others
NC(=O)Cc1ccc(C(=O)CSc2nnc(-c3ccncc3)n2C2CC2)s1	?	14µM*	?	.	13µM*	79µM*	?	76*
Cc1ccc(N=Nc2c(N)nn3c(N)c(C#N)c(C)nc23)cc1	?	?	-17%[11.6 µM]	22µM*	?	79µM*	42*	?
C[C@@H]1CN([C@@H](C)CO)S(=O)(=O)c2ccc(Br)cc2O[C@H]1CN(C)C(=O)C1CCC1	.	.	10%	.	-1%	.	.	.
CC(=O)c1ccc(NC(=O)c2cc(-c3ccc(C)s3)nc3ccccc23)cc1	-10%	17%	.	21%	-6%	-1%	.	.
O=C1CS/C(=N\N=C\c2ccco2)N1c1ccccc1	-12%	?	-9%[11.6 µM]	?	?	?	.	?	Pol kappa inh-2=?
COc1ccc(CCNC(=O)c2cc(-c3ccco3)nc3ccccc23)cc1	-15%	22µM*	?	.	8.9µM*	79µM*	34*	67*
COc1ccc(/C=N/NC(=O)c2cccc(Br)c2)cc1Cn1cc(Cl)cn1	2%	-17%	-17%	-3%	-5%	0%	.	.
O=C(N=Nc1c(O)[nH]c2ccc([N+](=O)[O-])cc12)c1ccccc1Cl	?	38%	-7%[11.6 µM]	-30%	40µM*	6%	67*	?
Cc1nnc(N2C(=O)c3oc4ccccc4c(=O)c3C2c2ccco2)s1 (configuration not stated)	-26%	?	?	20µM*	?	?	?	?
CC(=C\C(=O)O)/C(=C/c1ccc(C)o1)C(=O)O	7%	?	-18%[11.6 µM]	20µM*	7.9µM*	?	34*	21*
CCOc1ccc(CN2C(=O)c3ccccc3Sc3ccc(C(=O)N4CCN(C)CC4)cc32)cc1	-3%	-17%	.	37%	-5%	-4%	.	.
Cc1ccc(S(=O)(=O)N2[C@@H](c3ccc(C(C)(C)C)cc3)C(C(=O)O)=CC[C@H]2c2ccc(Cl)cc2)cc1	-10%	?	?	.	79µM*	?	?	?	Pol kappa inh-2=67*
COc1cc(-c2noc(C)c2/C=C/c2ccc(C(=O)O)cc2)cc(OC)c1OC	-5%	?	?	14µM*	13µM*	71µM*	42*	27*
Cc1ccc(S(=O)(=O)/N=C2\C=C(Nc3cccc(C(=O)O)c3)C(=O)c3ccccc32)cc1	?	4µM*	8%	?	32µM*	3%	75*	48*
CCCC(=O)N1CCC1(C)C(=O)Nc1ccc2nc(C)ccc2c1 (configuration not stated)	.	.	-2%	.	.	.	.	.
COC(=O)c1c(Cl)c2n3ccccc3c(C)c(-c3ccccc3)c-2c1C(=O)OC	-1%	?	?	11%	?	-7%	.	.
O=C(CCN1C(=O)/C(=C/c2ccco2)SC1=S)Nc1ccc(O)cc1C(=O)O	35µM*	4.5µM*	32µM*	22µM*	5.6µM*	?	47*	30*	Pol kappa inh-2=13*
COc1ccc(-c2coc3c2c(C)cc2oc(=O)c(CC(=O)O)c(C)c23)cc1	?	-6%	.	12%	-14%	-1%	.	.
Cc1cccc(C)c1Nc1c(-c2ccc(Cl)s2)nc2ncccn12	-17%	12%	.	-22%	-16%	-21%	.	.
COc1ccc(-c2cnnc(N/N=C/c3ccc(O)c(O)c3)n2)cc1	?	8.9µM*	?	3.5µM*	20µM*	25µM*	47*	30*
Cc1ccc(S(=O)(=O)Oc2ccc(/C=C3\C(=N)N4N=C(S(C)(=O)=O)SC4=NC3=O)cc2)cc1	?	16µM*	?	?	20µM*	-26%	?	76*
COc1cc(C)cc(C(=O)O)c1C1=C(O)c2cccc(O)c2C(=O)C1=O	?	35µM*	?	28µM*	16µM*	50µM*	34*	24*
CCc1ccc(-c2nc3c(=O)n(C)c(=O)nc-3n(CC)n2)cc1	3%	-98%	.	.	.	-20%	2.1*	1.5*
CC(OC(=O)c1cccc(-n2cnnn2)c1)C(=O)Nc1ccc(F)c(F)c1F (configuration not stated)	-1%	30%	-1%	.	-14%	0%	.	.
O=C(Nc1ccc(-c2nc3ccccc3s2)c(O)c1)c1ccc(Br)cc1	-3%	14%	.	-1%	-24%	-5%	.	.
CCOC(=O)c1sc2ncn(CC(=O)Nc3cc(Cl)ccc3C)c(=O)c2c1C	-2%	34%	.	14%	-15%	4%	.	.
CC(=O)c1ccc(S(=O)(=O)N2Cc3ccccc3CC2C(=O)O)cc1 (configuration not stated)	9%	?	?	13µM*	5µM*	50µM*	27*	15*
Nc1nc(N2CCN(C(=O)c3ccco3)CC2)nc2ccc(Br)cc12	-35%	0%	-5%	-10%	-22%	-1%	.	.	PGK validate=?
N#CC(C#N)=Cc1cccn1-c1ccc(C(=O)O)cc1	-17%	18µM*	56µM*	5µM*	10µM*	40µM*	19*	27*	Pol kappa inh-2=17*
NCc1ccccc1CC(=O)N[C@@H]1C(=O)N2C(C(=O)O)=C(CSc3nnnn3CC(=O)O)CS[C@@H]12	.	.	.	.	.	-13%[19.4 µM]	.	.

Bioassay records (PubChem BioAssay)
